Experimental data published in PubChem BioAssay (NCATS).

molecular target: Glucocorticoid receptor (Homo sapiens) (UniProt P04150); experiment: GR-EFC Redistribution (AID 451); conditions: CHO-K1 GR-EFC translocation, beta-gal luminescence, 2 h
Procedure, shortened: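 CHO-K1 cells expressing nuclear EA and GR-ED fragments of b-gal; compounds titrated up to 46 uM final, 2 h at 37 C. GR nuclear translocation read as complemented b-gal luminescence after 1 h RT detection.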
Potency is the fitted concentration of half-maximal effect.

Glucocorticoid receptor (Homo sapiens), sequence (P04150 whole entry, looked up, the tested form may be a part): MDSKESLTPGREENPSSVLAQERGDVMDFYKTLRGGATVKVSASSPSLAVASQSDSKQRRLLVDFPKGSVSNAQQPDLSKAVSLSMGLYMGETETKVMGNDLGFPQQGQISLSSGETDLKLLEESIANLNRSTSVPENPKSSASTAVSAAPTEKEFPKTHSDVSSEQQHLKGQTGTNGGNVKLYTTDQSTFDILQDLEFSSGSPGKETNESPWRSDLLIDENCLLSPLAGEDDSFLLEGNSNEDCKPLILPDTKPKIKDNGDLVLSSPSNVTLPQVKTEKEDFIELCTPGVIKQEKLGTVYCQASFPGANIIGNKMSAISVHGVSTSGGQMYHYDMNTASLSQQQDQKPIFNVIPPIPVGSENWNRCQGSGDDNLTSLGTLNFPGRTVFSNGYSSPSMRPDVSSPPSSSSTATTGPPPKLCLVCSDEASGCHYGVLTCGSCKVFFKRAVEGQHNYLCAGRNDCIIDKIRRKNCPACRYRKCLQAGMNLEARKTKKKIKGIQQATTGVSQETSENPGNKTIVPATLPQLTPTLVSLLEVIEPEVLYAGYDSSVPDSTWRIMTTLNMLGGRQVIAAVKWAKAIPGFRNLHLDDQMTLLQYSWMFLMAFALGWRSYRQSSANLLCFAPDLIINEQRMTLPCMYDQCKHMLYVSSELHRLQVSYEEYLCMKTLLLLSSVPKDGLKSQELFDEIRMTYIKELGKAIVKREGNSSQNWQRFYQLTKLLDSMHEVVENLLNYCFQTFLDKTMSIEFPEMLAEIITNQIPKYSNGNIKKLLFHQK

Potency, inactive:
COCCn1c(=O)c(-c2ccc(Cl)cc2)nc2cnc(OCc3ccccc3)nc21 > 46 µM
CN1CCN(c2ncncc2-c2ccccc2C(F)(F)F)CC1 > 46 µM
O=c1c(-c2ccccc2)nc2cnc(N3CCNCC3)nc2n1-c1ccccc1 > 46 µM
Cc1ccccc1-c1nccc(Nc2ccc(F)cc2)n1 > 46 µM
COCCn1c(=O)c(-c2ccc(Cl)cc2)nc2cnc(OC)nc21 > 46 µM
Cc1nc2cnc(N3CCNCC3)nc2n(CCc2ccccc2)c1=O > 46 µM
CN1CCN(c2ncnc3ccc(-c4ccccc4C#N)cc23)CC1 > 46 µM
CN1CCN(c2ncc3nc(CCc4ccccc4)c(=O)n(Cc4ccc(F)cc4)c3n2)CC1 > 46 µM
N#CCCn1c(=O)c(-c2ccc(Cl)cc2)nc2cnc(OCc3ccccc3)nc21 > 46 µM
COc1ccc(Oc2ncc3nc(-c4cccs4)c(=O)n(CCC#N)c3n2)cc1 > 46 µM
COc1ccc(Oc2ncc3nc(CCc4ccccc4)c(=O)n(C[C@H]4CCCO4)c3n2)cc1 > 46 µM
O=c1cnc2cnc(N3CCNCC3)nc2n1Cc1cccs1 > 46 µM
COc1ccc(CNc2ncnc3ccc(-c4ccccc4OC)cc23)c(OC)c1 > 46 µM
Clc1ccccc1-c1nc(N2CCNCC2)c2ccccc2n1 > 46 µM
COCCn1c(=O)c(CCc2ccccc2)nc2cnc(N3CCN(C)CC3)nc21 > 46 µM
